Data taken from PubChem BioAssay (NCATS).
Inconclusive results are not listed. The source made the active and inactive calls. The call rests on the fitted dose curve; in most records, active means well fitted curve in the direction sought with a large enough effect; inconclusive means small, poorly fitted or top-dose-only effect, or another doubt; inactive means no such curve, though single readings can be large; an effect the other way counts as inactive or inconclusive.

Legend:
[1] = test system: CRL-7250; experiment: Cytotoxic Profiling of Annotated Libraries Using Quantitative High-Throughput Screening (AID 1296008); conditions: Five cell lines viability, CellTiter-Glo ATP luminescence, 48-72 h; max response: hits give low values; further: nearly all actives have a fitted effect of over 60% in size; further: potency means the concentration at half of the fitted maximal effect; on max response: on the % scale 0 is the no-effect control and ±100 the full control effect
Method in brief: (§1)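 Compounds were pin-transferred onto cells and incubated 48 or 72 hr at 37 degree Celsius, 95% humidity. CellTiter-Glo was added, plates sat 10 min at room temperature, then ATP-coupled luminescence was imaged as the viability read-out.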

[2] = test system: HEK293; experiment: as above; conditions: Five cell lines viability, CellTiter-Glo ATP luminescence, 48-72 h; max response: hits give low values
Method in brief: as §1

[3] = test system: HaCat; experiment: as above; conditions: Five cell lines viability, CellTiter-Glo ATP luminescence, 48-72 h; max response: hits give low values
Method in brief: as §1

[4] = test system: KB-3-1; experiment: as above; conditions: Five cell lines viability, CellTiter-Glo ATP luminescence, 48-72 h; max response: hits give low values
Method in brief: as §1

[5] = test system: NIH3T3; experiment: as above; conditions: Five cell lines viability, CellTiter-Glo ATP luminescence, 48-72 h; max response: hits give low values
Method in brief: as §1

[6] = test system: NIH3T3; experiment: qHTS assay to identify novel small-molecules to repurpose for Merkel cell carcinoma treatment (AID 1296009); conditions: MCC and control cell lines, CellTiter-Glo viability, 72 h; at 44.8 µM (top of the series) unless noted; further: nearly all actives have a fitted effect of over 60% in size
Method in brief: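 Luminescence from CellTiter-Glo, read 10 min after addition at room temperature, reported viability following a 72 hr, 37 degree celsius treatment with NPC or MIPE compounds in titration; values normalized to plate controls.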

[7] = test system: C33A; experiment: Primary qHTS to identify gynecologic anti-cancer compounds using libraries of approved drugs and bioactive compounds (AID 1345084); conditions: Gynecologic cancer cell panel viability, ATPlite luminescence, 48 h; series mostly up to 57.5 µM; further: on the % scale 0 is the no-effect control and ±100 the full control effect; nearly all actives have a fitted effect of over 55% in size
Method in brief: (§2)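 In this quantitative HTS, cell killing is estimated from loss of ATP-dependent luciferase light. Cells see five compound concentrations over a 48 h exposure.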

[8] = test system: CAOV3; experiment: as above; conditions: Gynecologic cancer cell panel viability, ATPlite luminescence, 48 h; series mostly up to 57.5 µM
Method in brief: as §2

[9] = test system: CASKI; experiment: as above; conditions: Gynecologic cancer cell panel viability, ATPlite luminescence, 48 h; series mostly up to 57.5 µM
Method in brief: as §2

[10] = test system: Es-2; experiment: as above; conditions: Gynecologic cancer cell panel viability, ATPlite luminescence, 48 h; series mostly up to 57.5 µM
Method in brief: as §2

[11] = test system: HeLa; experiment: as above; conditions: Gynecologic cancer cell panel viability, ATPlite luminescence, 48 h; series mostly up to 57.5 µM
Method in brief: as §2

[12] = test system: Hek293T; experiment: as above; conditions: Gynecologic cancer cell panel viability, ATPlite luminescence, 48 h, control line for the selectivity index; series mostly up to 57.5 µM
Method in brief: as §2

[13] = test system: JEG-3; experiment: as above; conditions: Gynecologic cancer cell panel viability, ATPlite luminescence, 48 h; series mostly up to 57.5 µM
Method in brief: as §2

CC[C@H]1OC(=O)[C@H](C)[C@@H](O[C@H]2C[C@@](C)(OC)[C@@H](O)[C@H](C)O2)C(C)[C@@H](O[C@@H]2O[C@H](C)C[C@H](N(C)C)[C@H]2O)[C@](C)(O)C[C@@H](C)CN(C)[C@H](C)[C@@H](O)[C@]1(C)O (stereo not given in full)
inactive: max response [1] -0.571% | max response [2] 1.9% | max response [3] -11.4% | max response [4] -2.18% | outcome [5] | outcome [6] | Potency [7] | Potency [8] | outcome [9] | Potency [10] | Potency [11] | Potency [12] | Potency [13]

CN1CCN(c2nc(-c3ccc(C(=O)NC4(C(=O)NCC#N)CCCCC4)cc3)cs2)CC1
inactive: max response [1] 2.74% | max response [2] -8.37% | max response [3] 1.43% | max response [4] -9.9% | outcome [5] | outcome [6] | Potency [7] | Potency [8] | outcome [9] | Potency [10] | Potency [11] | Potency [12] | Potency [13]

CC(=O)O[C@@]1(C)[C@@H]2CC(=C(C)C)C(=O)C[C@@]2(C)CC[C@H]1OC(=O)C1(C)OC1C (stereo not given in full)
inactive: max response [1] 1.92% | max response [2] -20.6% | max response [3] 0.799% | max response [4] 0.573% | outcome [5] | outcome [6] | Potency [7] | Potency [8] | outcome [9] | Potency [10] | Potency [11] | Potency [12] | Potency [13]

Cc1c(O)cc2c(c1O)COC1(O)CCCOC21 (stereo not given)
inactive: max response [1] -4.56% | max response [2] -1.54% | max response [3] -19.1% | outcome [4] | outcome [5] | outcome [6] | Potency [7] | Potency [8] | outcome [9] | Potency [10] | Potency [11] | Potency [12] | Potency [13]

COc1cc(Nc2nc3c(s2)CCCC3c2ccccc2)ccc1-n1cnc(C)c1 (stereo not given)
inactive: outcome [1] | max response [2] 3.81% | max response [3] -4.18% | max response [4] -3.56% | outcome [5] | outcome [6] inactive [at 9.27 µM] | activity change, negative = cytotoxicity [7] 6.98% [at 11.6 µM] | activity change, negative = cytotoxicity [8] 6.61% [at 11.6 µM] | activity change, negative = cytotoxicity [9] 15.8% [at 11.6 µM] | activity change, negative = cytotoxicity [10] 3.55% [at 11.6 µM] | activity change, negative = cytotoxicity [11] -6.36% [at 11.6 µM] | activity change, negative = cytotoxicity [12] 8.6% [at 11.6 µM] | activity change, negative = cytotoxicity [13] 2.94% [at 11.6 µM]

O=C(NC1Cc2ccccc2N(C[C@@H](O)CO)C1=O)c1cc2cc(Cl)sc2[nH]1 (stereo not given in full)
inactive: max response [1] -1.76% | max response [3] -0.0172% | max response [4] 3.62% | outcome [5] | outcome [6] | Potency [7] | Potency [8] | outcome [9] | Potency [10] | Potency [11] | Potency [12] | Potency [13]
active: Potency [2] 16.4 µM

O=C(OC[C@H]1O[C@@H](Oc2ccccc2CO)[C@H](O)[C@@H](O)[C@@H]1O)c1ccccc1
inactive: max response [1] -0.775% | max response [2] 0.13% | max response [3] 0.855% | max response [4] 3.27% | outcome [5] | outcome [6] | Potency [7] | Potency [8] | outcome [9] | Potency [10] | Potency [11] | Potency [12] | Potency [13]

CC1(O)CCC2C(C3C1CCC3(C)O)C2(C)C (stereo not given)
inactive: max response [1] 3.06% | max response [2] 0.939% | max response [3] 2.93% | max response [4] 7.36% | outcome [5] | outcome [6] | Potency [7] | Potency [8] | outcome [9] | Potency [10] | Potency [11] | Potency [12] | Potency [13]

CNc1nc(Cc2ccccc2)nc2c1CCNC[C@@H]2C
inactive: max response [1] -3.14% | max response [2] -0.288% | max response [3] -17.6% | max response [4] -9.65% | outcome [5] | outcome [6] | Potency [7] | Potency [8] | outcome [9] | Potency [10] | Potency [11] | Potency [12] | Potency [13]

COc1cc(C(C)=O)ccc1O[C@@H]1O[C@H](CO[C@@H]2OC[C@@H](O)[C@H](O)[C@H]2O)[C@@H](O)[C@H](O)[C@H]1O
inactive: max response [1] 0.428% | max response [2] -0.597% | max response [3] -2.37% | max response [4] 7.17% | outcome [5] | outcome [6] inactive [at 17.4 µM] | Potency [7] | Potency [8] | outcome [9] | Potency [11] | Potency [12] | Potency [13]

CC(C)[C@@](O)(c1ccc2cc(OC(F)F)c(OC(F)F)cc2c1)c1cn[nH]n1
inactive: max response [1] -0.82% | max response [2] -10.2% | max response [3] -0.148% | max response [4] 5.26% | outcome [5] | outcome [6] | Potency [7] | Potency [8] | outcome [9] | Potency [10] | Potency [11] | Potency [12] | Potency [13]

CC1(C)C=Cc2c(ccc3c2[N+]([O-])=C2C3(O)CC34NC(=O)C5(CCCN5C3=O)CC4C2(C)C)O1 (stereo not given)
inactive: max response [1] -1.3% | max response [2] -1.32% | max response [3] -0.0821% | outcome [4] | outcome [5] | outcome [6] inactive [at 17.4 µM] | Potency [7] | Potency [8] | outcome [9] | Potency [10] | Potency [11] | Potency [12] | Potency [13]
